# Screening results: PubChem, National Center for Advancing Translational Sciences (NCATS)
# Tau fibril FP: qHTS for Inhibitors of Tau Fibril Formation, Fluorescence Polarization | Microtubule-associated protein tau (Homo sapiens), P10636 | K18 P301L tau heparin fibrillization, Alexa594 FP, 6 h | Potency, µM (titrated, usually from 57.7 µM), most hits filed as inhibitors | 280,000 tested, 0.39% active; note: nearly all actives have a fitted effect of over 55% in size
# Target sequence (P10636 561-689 P618L limits assumed): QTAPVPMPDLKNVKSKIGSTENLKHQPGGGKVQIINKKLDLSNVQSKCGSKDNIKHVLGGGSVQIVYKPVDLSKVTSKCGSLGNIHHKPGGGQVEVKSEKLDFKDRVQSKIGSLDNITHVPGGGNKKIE
#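 Steps: dispense K18 P301L tau (15 uM plus 0.24 uM Alexa 594 tracer, final) in pH 7 sodium acetate; add compound; add heparin (20 uM final); incubate 6 hr, 37 C; add ThT (30 uM final); after 1 hr ambient, read FP.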
# Luc counter: Counterscreen for Luciferase (Kinase-Glo TM) Inhibition | Luciferin 4-monooxygenase (Photuris pensylvanica), Q27757 | Kinase-Glo luciferase, ATP luminescence, 8 min | Potency, µM (highest dose often 38.3 µM), hits mostly inhibitors | 200,000 tested, 0.28% active | AID 1379, 2008; note: nearly all actives have a fitted effect of over 60% in size
#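 Inhibition of Kinase-Glo luciferase light generation was assessed at 10 uM ATP in pH 7.2 imidazole buffer, with luminescence measured after eight minutes at ambient temperature.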
# Tau fibril ThT: qHTS for Inhibitors of Tau Fibril Formation, Thioflavin T Binding. recombinant tau K18 P301L, heparin-induced fibrillization, ThT fluorescence. 270,000 tested, 2.1% active. Potency, µM (titrated, usually from 57.4 µM), most hits filed as inhibitors. Microtubule-associated protein tau (Homo sapiens), P10636. AID 1460, 2008; note: nearly all actives have a fitted effect of over 55% in size
#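 Tau K18 P301L fragment (15 uM unlabeled plus 0.24 uM Alexa 594-labeled) in 100 mM sodium acetate pH 7 with compound, fibrillization induced by 20 uM heparin for 6 hr at 37 C. Thioflavin T (30 uM) added, fluorescence read after 1 hr (ex 450, em 510 nm).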
# Tau fluor cs: Counterscreen qHTS for Inhibitors of Tau Fibril Formation, Fluorescence Polarization; AID 1463, 2008; Potency, µM (highest dose often 57.7 µM); tau K18 P301L Alexa594 fluorescence, heparin fibrillization; 280,000 tested, 0.93% active; note: nearly all actives have a fitted effect of over 55% in size
#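 Human tau K18 P301L (15 uM unlabeled, 0.24 uM Alexa 594-labeled) in 100 mM sodium acetate pH 7 with 20 uM heparin, 6 hr at 37 C. ThT 30 uM added, 1 hr ambient; Alexa 594 FP and total fluorescence read at 555/632 nm.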
# NPSR antagonist: qHTS Assay for Antagonists of the Neuropeptide S Receptor: cAMP Signal Transduction | CHO-NPSR cells, cAMP TR-FRET, antagonist mode | Potency, µM (titrated, usually from 38.3 µM), usual class: inhibitors | 220,000 tested, 1% active | AID 1461, 2008; note: nearly all actives have a fitted effect of over 50% in size
# Target sequence (Q6W5P4 whole entry, looked up): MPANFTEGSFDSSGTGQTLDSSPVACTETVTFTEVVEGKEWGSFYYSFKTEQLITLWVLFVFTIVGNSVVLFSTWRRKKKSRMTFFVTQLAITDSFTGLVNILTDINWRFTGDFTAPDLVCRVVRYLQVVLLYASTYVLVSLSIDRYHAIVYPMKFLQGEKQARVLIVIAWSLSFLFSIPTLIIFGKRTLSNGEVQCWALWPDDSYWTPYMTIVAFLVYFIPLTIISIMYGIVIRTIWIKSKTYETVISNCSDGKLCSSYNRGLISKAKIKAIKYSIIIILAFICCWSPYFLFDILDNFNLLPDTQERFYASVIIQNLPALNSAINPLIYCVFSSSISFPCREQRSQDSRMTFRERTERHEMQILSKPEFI
# Hits are given with their value; n = inactive; u = inconclusive; x = no result shown; ! = a repeat was not active; [ ] = dose if it differs, or a comment. This is a sample that favours compounds with a hit; in the whole collection about 3.3% have one here. Calls come from the whole dose curve; as a rule, active = well fitted curve in the direction sought with a large enough effect; inconclusive = small, poorly fitted or top-dose-only effect, or another doubt; inactive = no such curve, though single readings can be large; an effect the other way counts as inactive or inconclusive.
SMILES,Tau fibril FP,Luc counter,Tau fibril ThT,Tau fluor cs,NPSR antagonist
O=P(O)(O)c1ccccc1 (tested in a mixture with another compound),x,n[7.66 µM],x,x,x
O=C1NC(=O)N(c2ccccc2)C(=O)/C1=C\c1ccc([N+](=O)[O-])s1,u,x,x,u,n
Oc1cc(O)c2c(c1)OC(c1cc(O)c(O)c(O)c1)C(O)C2 (configuration not stated),u,n,25.1µM,u,x
N[C@@H](CP(=O)(O)O)C(=O)O,x,n[7.66 µM],x,x,x
COC(=O)[C@@H]1[C@@H](C(=O)OC)C2(c3ccccc3-c3ccccc32)N(c2ccc(Cl)cc2)N1C#N,u,n,25.1µM,n,6.31µM
C=CCc1cc(C=C2C(=O)NC(=O)NC2=O)cc(OC)c1OCc1ccc(C(=O)O)cc1,u,n,u,n,n
C=CCc1cc(C=C2C(=O)N(C)C(=O)N(C)C2=O)cc(OCC)c1OCc1ccccc1,u,n,25.1µM,n,n
O=C(Nc1ccc(Br)cc1)c1cc(Br)cc(Br)c1O,n,n,12.6µM,u,x
Cc1ccccc1N1C(=O)NC(=O)/C(=C\c2cc(Br)c(N3CCOCC3)o2)C1=O,u,n,15.8µM,n,12.6µM
COc1ccc(-c2cnnn2-c2ccc(NC(=O)c3ccc(S(=O)(=O)N(C)C)cc3)cc2)cc1,n,x,n,u,x
COC(=O)C(O)C(O)(CCC(C)C)C(=O)OC1C(OC)=CC23CCCN2CCc2cc4c(cc2C13)OCO4 (configuration not stated),n,n,n,n,x
O=C(OC1Cc2c(O)cc(O)cc2OC1c1cc(O)c(O)c(O)c1)c1cc(O)c(O)c(O)c1 (configuration not stated),17.8µM,n,6.31µM,6.31µM[quencher],x
CCOc1ccc(-n2nc3c(=S)[nH]nc(C)c3c2C)cc1,n,n,n,n,6.31µM
CCOc1ccc(-c2c(C)n(-c3ccc(OCC)cc3)c3[n+]2CCCCC3)cc1,n,x,u,n,n
CC(C)C[C@H](NC(=O)[C@H](Cc1ccccc1)NC(=O)CNC(=O)[C@H](CS)N(C(=O)[C@@H](N)Cc1ccc(O)cc1)C(C)(C)C)C(=O)N([C@H](C(=O)O)[C@H](C)O)C(C)(C)C,n,x,n,n,x
COc1ccc2c(c1)/C(=C/c1cnc[nH]1)C(=O)N2,n,n,14.1µM,n,u
CCC1(CC)C(=O)NC(=O)NC1=O,n,n,n,n,x
COCCCNC(=O)c1c(NC(=O)c2ccccc2Cl)n(Cc2ccccc2)c2nc3ccccc3nc12,n,n,n,n,u
CN1C(=O)NC(=O)/C(=C/c2ccc([N+](=O)[O-])o2)C1=O,u,x,12.6µM,n,n
O=C(O[C@@H]1Cc2c(O)cc(O)cc2O[C@@H]1c1cc(O)c(O)c(O)c1)c1cc(O)c(O)c(O)c1,u,x,12.6µM,14.1µM[quencher],n
O=C1NC(=O)C(=Cc2ccc(-c3ccccc3[N+](=O)[O-])o2)C(=O)N1,n,x,x,n,u
COC[C@H]1OC(=O)c2coc3c2[C@@]1(C)C1=C(C3=O)[C@H]2CCC(=O)[C@@]2(C)C[C@H]1OC(C)=O,28.2µM,n,14.1µM,u,x
Cc1ccc(CNC(=O)c2ccccc2NC(=O)c2nsc3ccccc23)cc1,u,x,n,n,x
COC[C@H]1OC(=O)c2coc3c2[C@@]1(C)C1=C(C3=O)C2CCC(=O)[C@@]2(C)C[C@H]1OC(C)=O (some centres not stated),u,n,17.8µM!,u,u
CN1C(=O)C(=Cc2sc(=O)n(-c3ccccc3)c2N2CCCCC2)C(=O)N(C)C1=O,n,x,25.1µM,n,n
SMILES,Tau fibril FP,Luc counter,Tau fibril ThT,Tau fluor cs,NPSR antagonist
CCOC(=O)[C@@H]1[C@@H]2c3ccccc3-c3ccccc3[C@H]2C[C@H]1O,x,n[7.66 µM],x,x,x
O=c1[nH]sc2cc(F)ccc12,28.2µM,n,11.2µM,n,n
COc1ccc(C2CC(c3c(O)n(C4CCCCC4)c(=O)[nH]c3=O)=Nc3ccccc3S2)cc1 (configuration not stated),n,x,u,n,x
C[C@]12CC(=CO)C(=O)C[C@@H]1CC[C@@H]1[C@@H]2CC[C@@]2(C)[C@H]1CC[C@]2(C)O,n,x,u,n,6.31µM
O=S(=O)(Nc1nccs1)c1ccc([As](=O)(O)O)cc1,x,n[7.66 µM],x,x,x
N=C(N)c1c(O)n(C2CCCCC2)c(=O)n(C2CCCCC2)c1=O,28.2µM,n,n,u,10µM
Cc1ccc(-n2c(O)c(/C=C3/C(c4ccccc4)=Nc4ccccc43)c(=O)[nH]c2=O)cc1,u,x,12.6µM,u,u
O=C1NC(=O)C(=O)C(=O)N1,2.82µM,n,2.51µM,n,x
O=C(Nc1ccc(Br)cc1C(=O)c1ccccc1)c1ccccc1,n,x,u,u,x
COc1ccc(C(=O)Nc2ccc(S(=O)(=O)N(Cc3ccccc3)c3ccccc3)cc2)cc1,15.8µM,x,u,u,x
Cc1ccc(C[N+](C)(C)C)o1,u,n,n,n,x
CC1=C(O)C(=O)[C@H]2O[C@@H]2C1=O,3.98µM,n,2µM,u,x
Cc1ccc2[nH]c(C)c(CCNC(=O)c3cc4cc([N+](=O)[O-])ccc4oc3=O)c2c1,n,n,u,u,n
OC[C@H]1O[C@@H](n2cnc3cc(Cl)c(Cl)cc32)[C@H](O)[C@H]1O,n,x,n,n,x
CN1C(=O)NC(=O)/C(=C\c2ccc([N+](=O)[O-])o2)C1=O,u,n,28.2µM,n,n
Cc1ccc(/C=C2/C(=O)NC(=O)N(C)C2=O)cc1,n,n,u,n,n
Cc1ccc(C(=O)n2c(N)nc3ccccc32)cc1,n,11.2µM,n,n,n
CSc1nc2ccccc2n1C(=O)Oc1ccccc1,n,n,u,n,n
CN1C(=O)C(=Cc2cc([N+](=O)[O-])ccc2N2CCCCC2)C(=O)N(C)C1=O,n,n,n,n,n
COC(=O)C[C@]1(C(=O)OC)CN(C#N)N(c2ccc(Cl)cc2)C12c1ccccc1-c1ccccc12,u,n,14.1µM,n,n
COc1ccc(-c2nc(CSCC(=O)N3CCN(c4ccc(F)cc4)CC3)c(C)o2)cc1,n,x,u,n,x
O=C1NC(=O)N(c2ccccc2)C(=O)/C1=C\c1ccc([N+](=O)[O-])o1,u,x,17.8µM,u,n
NCCCC[C@H](NC(=O)[C@H](Cc1ccccc1)NC(=O)[C@H](CCCN=C(N)N)NC(=O)[C@@H](N)Cc1ccc(O)cc1)C(N)=O,n,x,n,n,x
NCCSC(c1ccccc1)c1ccccc1,x,n[7.66 µM],x,x,x
Cc1ncc([N+](=O)[O-])n1CCN=[N+]=[N-],x,n[7.66 µM],x,x,x
COc1ccc2oc(=O)c(C(=O)NCCc3c(C)[nH]c4ccc(F)cc34)cc2c1,u,x,u,7.94µM[quencher],x
COCCNC(=O)c1c(NC(=O)c2ccco2)n(Cc2ccccc2)c2nc3ccccc3nc12,u,n,14.1µM,u,u
